Test results taken from ChEMBL document CHEMBL1961873, “Compounds: GSK PKIS; Assays: Nanosyn kinase panel” (2012).

Tests used:
[1] = target: Calcium/calmodulin-dependent protein kinase type II subunit alpha (Homo sapiens) (UniProt Q9UQM7); conditions: at 1 µM;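 note: reported value is a mean percent inhibition of CAMK2A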
[2] = target: Calcium/calmodulin-dependent protein kinase type II subunit delta (Homo sapiens) (UniProt Q13557); conditions: at 0.1 µM
[3] = target: Calcium/calmodulin-dependent protein kinase type II subunit delta (Homo sapiens) (UniProt Q13557); conditions: at 1 µM
[4] = target: T1, Calcium/calmodulin-dependent protein kinase type IV (Homo sapiens) (UniProt Q16566); conditions: at 0.1 µM
T1 sequence (whole entry): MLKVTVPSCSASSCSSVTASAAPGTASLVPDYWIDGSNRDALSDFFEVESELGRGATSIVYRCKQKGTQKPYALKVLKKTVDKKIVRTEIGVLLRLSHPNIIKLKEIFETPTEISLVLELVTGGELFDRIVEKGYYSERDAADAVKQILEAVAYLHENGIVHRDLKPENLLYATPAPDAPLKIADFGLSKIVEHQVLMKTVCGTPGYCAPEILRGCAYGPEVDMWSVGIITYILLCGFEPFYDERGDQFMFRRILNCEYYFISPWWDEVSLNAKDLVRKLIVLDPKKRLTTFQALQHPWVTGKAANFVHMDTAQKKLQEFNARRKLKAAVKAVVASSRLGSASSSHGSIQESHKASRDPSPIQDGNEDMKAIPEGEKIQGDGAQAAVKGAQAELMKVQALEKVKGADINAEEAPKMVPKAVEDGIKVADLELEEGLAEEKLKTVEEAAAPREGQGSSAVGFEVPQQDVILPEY

[5] = target: T1, Calcium/calmodulin-dependent protein kinase type IV (Homo sapiens); conditions: at 1 µM
[6] = target: T2, Serine/threonine-protein kinase Chk1 (Homo sapiens) (UniProt O14757); conditions: at 0.1 µM
T2 sequence (whole entry): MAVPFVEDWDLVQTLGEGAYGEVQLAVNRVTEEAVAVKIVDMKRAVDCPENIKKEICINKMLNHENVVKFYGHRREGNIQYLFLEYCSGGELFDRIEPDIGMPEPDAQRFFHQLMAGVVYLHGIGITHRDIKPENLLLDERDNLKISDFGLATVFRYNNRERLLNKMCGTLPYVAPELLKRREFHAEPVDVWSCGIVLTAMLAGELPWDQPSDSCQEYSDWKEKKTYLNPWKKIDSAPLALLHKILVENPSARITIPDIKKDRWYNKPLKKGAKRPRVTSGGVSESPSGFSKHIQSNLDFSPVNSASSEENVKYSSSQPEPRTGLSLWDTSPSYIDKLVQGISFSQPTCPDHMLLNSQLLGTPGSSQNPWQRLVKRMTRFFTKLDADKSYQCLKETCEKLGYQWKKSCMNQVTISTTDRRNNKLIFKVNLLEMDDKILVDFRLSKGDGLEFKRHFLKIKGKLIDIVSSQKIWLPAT

[7] = target: T2, Serine/threonine-protein kinase Chk1 (Homo sapiens); conditions: at 1 µM
[8] = target: Serine/threonine-protein kinase Chk2 (Homo sapiens) (UniProt O96017); conditions: at 0.1 µM
[9] = target: Serine/threonine-protein kinase Chk2 (Homo sapiens) (UniProt O96017); conditions: at 1 µM
[10] = target: Death-associated protein kinase 1 (Homo sapiens) (UniProt P53355); conditions: at 0.1 µM;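 note: reported figure is the mean inhibition of DAPK1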
Death-associated protein kinase 1 (Homo sapiens), sequence (P53355 whole entry, looked up): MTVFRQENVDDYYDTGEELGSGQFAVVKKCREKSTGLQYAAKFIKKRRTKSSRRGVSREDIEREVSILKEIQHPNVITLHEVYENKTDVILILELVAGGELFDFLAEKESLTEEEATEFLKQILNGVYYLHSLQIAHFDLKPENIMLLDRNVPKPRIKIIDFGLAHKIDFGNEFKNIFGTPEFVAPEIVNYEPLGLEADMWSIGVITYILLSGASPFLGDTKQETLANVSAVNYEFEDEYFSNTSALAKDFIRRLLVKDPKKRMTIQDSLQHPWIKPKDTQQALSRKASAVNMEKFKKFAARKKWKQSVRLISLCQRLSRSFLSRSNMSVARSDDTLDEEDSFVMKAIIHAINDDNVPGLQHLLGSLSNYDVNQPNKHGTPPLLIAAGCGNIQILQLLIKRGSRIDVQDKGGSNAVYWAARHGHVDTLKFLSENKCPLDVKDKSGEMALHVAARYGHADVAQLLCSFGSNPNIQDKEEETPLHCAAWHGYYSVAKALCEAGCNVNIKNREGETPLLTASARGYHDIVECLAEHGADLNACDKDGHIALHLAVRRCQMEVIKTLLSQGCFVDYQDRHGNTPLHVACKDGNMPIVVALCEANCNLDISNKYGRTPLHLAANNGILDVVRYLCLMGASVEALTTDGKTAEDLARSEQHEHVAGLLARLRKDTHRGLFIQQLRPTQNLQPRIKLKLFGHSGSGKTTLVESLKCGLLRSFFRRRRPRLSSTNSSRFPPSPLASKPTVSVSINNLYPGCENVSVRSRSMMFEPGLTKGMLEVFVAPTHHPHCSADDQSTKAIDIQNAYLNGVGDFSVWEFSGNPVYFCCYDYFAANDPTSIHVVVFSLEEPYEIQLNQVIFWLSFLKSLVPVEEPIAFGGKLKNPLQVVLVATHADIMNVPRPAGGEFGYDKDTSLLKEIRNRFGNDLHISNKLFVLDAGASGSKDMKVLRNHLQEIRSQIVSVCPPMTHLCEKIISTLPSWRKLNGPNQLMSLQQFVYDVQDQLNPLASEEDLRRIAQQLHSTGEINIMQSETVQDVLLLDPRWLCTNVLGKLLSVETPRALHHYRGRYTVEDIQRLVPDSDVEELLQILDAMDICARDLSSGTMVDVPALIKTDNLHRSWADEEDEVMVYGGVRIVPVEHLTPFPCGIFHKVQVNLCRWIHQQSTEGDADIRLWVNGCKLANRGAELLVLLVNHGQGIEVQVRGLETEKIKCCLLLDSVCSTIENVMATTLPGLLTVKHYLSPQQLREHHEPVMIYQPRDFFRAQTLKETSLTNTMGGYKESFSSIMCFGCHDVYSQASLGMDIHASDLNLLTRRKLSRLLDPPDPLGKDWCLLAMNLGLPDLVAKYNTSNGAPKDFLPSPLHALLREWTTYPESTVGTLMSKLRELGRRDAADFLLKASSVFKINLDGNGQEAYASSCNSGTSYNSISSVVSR

Serine/threonine-protein kinase Chk2 (Homo sapiens), sequence (O96017 whole entry): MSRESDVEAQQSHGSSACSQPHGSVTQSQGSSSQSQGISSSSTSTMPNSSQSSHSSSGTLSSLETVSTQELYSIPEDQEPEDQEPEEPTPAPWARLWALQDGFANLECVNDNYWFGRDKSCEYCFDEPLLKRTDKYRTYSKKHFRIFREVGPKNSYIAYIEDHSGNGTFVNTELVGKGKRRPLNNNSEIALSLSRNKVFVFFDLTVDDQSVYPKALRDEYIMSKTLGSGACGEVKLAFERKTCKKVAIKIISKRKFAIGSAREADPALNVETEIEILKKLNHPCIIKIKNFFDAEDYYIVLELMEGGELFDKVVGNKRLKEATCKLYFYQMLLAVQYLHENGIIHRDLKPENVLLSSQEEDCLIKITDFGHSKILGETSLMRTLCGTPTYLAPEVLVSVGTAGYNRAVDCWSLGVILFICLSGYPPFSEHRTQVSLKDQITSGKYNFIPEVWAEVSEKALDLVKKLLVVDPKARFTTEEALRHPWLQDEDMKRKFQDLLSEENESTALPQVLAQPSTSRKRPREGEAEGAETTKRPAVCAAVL
Calcium/calmodulin-dependent protein kinase type II subunit alpha (Homo sapiens), sequence (Q9UQM7 whole entry): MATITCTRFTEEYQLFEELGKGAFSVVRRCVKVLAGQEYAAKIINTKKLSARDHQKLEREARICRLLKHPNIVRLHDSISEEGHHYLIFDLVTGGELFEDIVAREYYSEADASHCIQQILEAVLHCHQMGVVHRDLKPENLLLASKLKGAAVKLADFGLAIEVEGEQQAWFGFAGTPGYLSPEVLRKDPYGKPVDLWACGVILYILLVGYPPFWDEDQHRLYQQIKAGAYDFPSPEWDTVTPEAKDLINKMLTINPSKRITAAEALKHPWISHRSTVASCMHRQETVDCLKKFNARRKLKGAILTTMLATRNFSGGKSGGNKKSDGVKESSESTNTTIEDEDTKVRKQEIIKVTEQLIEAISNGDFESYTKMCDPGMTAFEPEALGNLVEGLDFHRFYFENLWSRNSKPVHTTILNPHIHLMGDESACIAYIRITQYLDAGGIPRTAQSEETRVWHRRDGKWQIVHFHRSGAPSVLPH
Calcium/calmodulin-dependent protein kinase type II subunit delta (Homo sapiens), sequence (Q13557 whole entry): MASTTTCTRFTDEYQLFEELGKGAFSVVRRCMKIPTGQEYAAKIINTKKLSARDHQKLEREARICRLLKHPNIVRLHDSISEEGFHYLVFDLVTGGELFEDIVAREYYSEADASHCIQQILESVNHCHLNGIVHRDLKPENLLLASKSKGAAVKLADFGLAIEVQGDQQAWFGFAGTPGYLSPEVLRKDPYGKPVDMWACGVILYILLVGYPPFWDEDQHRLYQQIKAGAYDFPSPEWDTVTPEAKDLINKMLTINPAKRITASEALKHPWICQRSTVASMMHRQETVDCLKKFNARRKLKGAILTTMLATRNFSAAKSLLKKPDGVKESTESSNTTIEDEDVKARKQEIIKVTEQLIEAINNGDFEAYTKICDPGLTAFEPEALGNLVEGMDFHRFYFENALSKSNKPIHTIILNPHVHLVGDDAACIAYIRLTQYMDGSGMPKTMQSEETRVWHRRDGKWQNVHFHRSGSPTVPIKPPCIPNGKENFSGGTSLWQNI

SMILES | inhibition [1] | inhibition [2] | inhibition [3] | inhibition [4] | inhibition [5] | inhibition [6] | inhibition [7] | inhibition [8] | inhibition [9] | inhibition [10]
c1ccc(-c2n[nH]cc2-c2ccnc(-c3ccc(OCCN4CCOCC4)cc3)c2)nc1 | 0.85% | -1.29% | -0.13% | -0.9% | 0.4% | 1.01% | -1.98% | 3.21% | 2.24% | 1%
CS(=O)(=O)CCNCc1ccc(-c2ccc3ncnc(Nc4ccc(OCc5ccccc5)c(Br)c4)c3c2)o1 | -1.77% | 2.65% | 3.02% | -1.3% | -2.06% | 0.41% | 1.92% | 2.5% | 2.92% | 3.45%
Fc1ccc(-c2nc3n(c2-c2ccncc2)CCS3)cc1 | 3.82% | 4.18% | 4.28% | 0.62% | 0.23% | 0.32% | 3.69% | 2.74% | 3.47% | 2.36%
C#Cc1cccc(Nc2ncnc3ccc(OCCCCNCCS(C)(=O)=O)cc23)c1 | 3.33% | 3% | 5.51% | -0.65% | -2.02% | 1.45% | 4.94% | 2.64% | 7.73% | 3.32%
COc1ccc2ncn(-c3cc(O[C@H](C)c4ccccc4Cl)c(C(N)=O)s3)c2c1 | -1.4% | 2.08% | 4.15% | -2.83% | -2.54% | 0.23% | 0.19% | 2.58% | 1.99% | 3.77%
O=C(Nc1n[nH]c2nc(-c3ccco3)ccc12)C1CC1 | 1.36% | 2.25% | 2.34% | 2.75% | 3.02% | 1.37% | 8.39% | 4.66% | 6.05% | 7.38%
Fc1ccc(-c2ncn(CCCN3CCOCC3)c2-c2ccncc2)cc1 | 1.91% | 1.48% | 2.85% | 1.75% | 2.08% | 2.08% | -1.19% | -0.55% | -1.12% | 0.52%
COc1cccc(/C=N/Nc2ncnc3c2cnn3-c2cccc(OC)c2)c1 | 1.28% | 3.36% | 6.18% | -0.53% | 0.8% | -0.79% | -1.62% | 3.83% | 4.99% | -0.06%
FC(F)(F)c1cccc(Nc2nccc(-c3cnn4nc(-c5ccccc5)ccc34)n2)c1 | -0.96% | 0.96% | -1.12% | 1.79% | -1.25% | 3.93% | 1.39% | 0.57% | 1.27% | 3.36%
C/C(Nc1ccc(S(N)(=O)=O)cc1)=C1/C(=O)Nc2ccccc21 | -2.07% | -2.27% | 3.2% | -2.35% | -0.89% | 4.5% | 10.1% | -0.44% | 14.5% | 1.47%
COc1cc2ncn(-c3cc(OCCc4ccccc4)c(C(N)=O)s3)c2cc1OC | 2.38% | 2.83% | 3.66% | 1.62% | 0.6% | 1.61% | 7.39% | 1.58% | 4.01% | 2.25%
Fc1ccc(-c2ncn(C3CCNCC3)c2-c2ccnc(Oc3ccc(Oc4ccccc4)cc3)n2)cc1 | 9.16% | 3.93% | 10.3% | -1.5% | 4.41% | 10.6% | 16.4% | 8.69% | 13.4% | 12.4%
NS(=O)(=O)c1ccc(N/N=C2\C(=O)Nc3ccc(-c4cnco4)cc32)cc1 | 4.17% | 2.48% | 16.3% | -0.57% | -0.99% | -0.45% | 6.95% | 0.92% | 5.7% | -1.79%
COc1cc2ncn(-c3cc(OCc4cccs4)c(C(N)=O)s3)c2cc1OC | 1.67% | 0.52% | 2.97% | -3.4% | -4.06% | 1.35% | 3.75% | 2.01% | 5.81% | 0.06%
Nc1nccc(-c2c(-c3ccc(F)cc3)ncn2C2CCC(O)CC2)n1 (stereo not given) | -3.25% | -1.92% | 1.53% | 9.35% | -0.1% | -3.08% | 0.13% | -1.95% | -1.72% | -1.1%
COc1ccc2cc(-c3c(-c4ccncc4)nc(-c4ccc([S+](C)[O-])cc4C)n3C)ccc2c1 (stereo not given) | -1.04% | -0.62% | 0.45% | 0.58% | 1.17% | -4.29% | -9.96% | -6.42% | -5.67% | -9.46%
NS(=O)(=O)c1ccc(Nc2cc(-c3ccc(O)c(F)c3)n[nH]2)cc1 | -4.72% | -3.72% | 1.69% | 0.82% | 0.53% | -5.01% | 8.18% | -1.68% | 3.93% | -2.1%

SMILES | inhibition [1] | inhibition [2] | inhibition [3] | inhibition [4] | inhibition [5] | inhibition [6] | inhibition [7] | inhibition [8] | inhibition [9] | inhibition [10]
COc1cc(N2CCN(C(C)C)CC2)ccc1Nc1nc(Nc2ccc(F)cc2C(=O)NC[C@@H](O)CO)c2cc[nH]c2n1 | 4.13% | 3.45% | 7.22% | -2.03% | -0.93% | 2.18% | 6.24% | 17.2% | 52.4% | 9.94%
COc1cc(Nc2ncc(-c3ccccc3)o2)cc(OC)c1OC | -0.38% | -2.56% | 5.55% | -4.13% | 0.09% | 1.58% | 5.64% | -3.16% | 1.28% | 1.78%
O=C(Nc1n[nH]c2cc(-c3ccccc3)ccc12)C1CC1 | 2.25% | 3.79% | 3.53% | -1.93% | -1.21% | 2.36% | 5.48% | 2.81% | 3.79% | 5.91%
CCS(=O)(=O)c1ccc(OC)c(Nc2ncc(-c3ccccc3Cl)o2)c1 | 3.37% | 1.45% | 1.43% | 2.52% | 0.4% | 5.3% | 5.1% | -1.42% | -0.76% | 4.59%
CN1CCN(CCCNc2nc3ccc(Oc4ccc(NC(=O)Nc5cc(C(F)(F)F)ccc5F)cc4)cc3[nH]2)CC1 | 7.84% | 3.68% | 6.84% | 1.94% | 4.86% | -0.5% | 0.8% | 1.31% | 0.77% | -0.32%
CN(C)CCOc1ccc(-c2cc(-c3ccc4c(c3)CCC4=NO)c(-c3ccncc3)o2)cc1 | 0.22% | -0.38% | 2.18% | -0.94% | 1.99% | -2.19% | -2.8% | -1.13% | -1.56% | -1.01%
C[C@@H](Oc1cc(-n2cnc3ccc(OCC4CCN(C)CC4)cc32)sc1C(N)=O)c1ccccc1Cl | 12.8% | 9.02% | 38.1% | 0.69% | 3.44% | 7.19% | 10.4% | 2.55% | 6.43% | 7.7%
O=C1NC(=O)C(c2cccc(Cl)c2)=C1Nc1ccc(Cl)c(C(=O)O)c1 | 2.06% | 1.45% | 4.49% | -0.36% | -0.93% | 0.81% | 2.22% | 2.39% | 3.13% | 3.48%
c1ccc(Oc2ccc(Nc3ncc(-c4ccccc4)o3)cc2)cc1 | 0.18% | 0.76% | 0.58% | 0.49% | 1.32% | 0.67% | 1.6% | 0.58% | 1.05% | 0.04%
COc1cc(Nc2ncc3c(C)nc(-c4cccc(Oc5ccccc5)c4)n3n2)cc(OC)c1OC | 4.08% | 3.36% | 3.83% | 1.65% | 4.26% | 3.9% | 10.2% | 7.97% | 11.6% | 8.86%
Cc1nnc(-c2ccc(C)c(-c3ccc(C(=O)NCc4ccc(Cl)cc4)cc3)c2)o1 | 3.22% | 2.75% | 2.68% | 0.34% | 0.46% | 1.36% | 2.22% | 1.43% | 1.86% | 2.85%
Cc1ccc(NC(=O)c2ccoc2)cc1-c1ccc(C(=O)NCC2CC2)cc1 | -3.72% | 1.18% | -0.48% | -0.8% | -1.43% | 2% | 1.01% | 1.96% | 1.43% | 3.89%
Fc1ccc(-c2ncn(C3CCNCC3)c2-c2ccnc(Oc3ccc4c(c3)OCO4)n2)cc1 | 12.6% | 2.69% | 3.08% | 0.19% | 0.41% | -3.37% | -1.58% | -2.12% | -3.43% | -1.22%
O=C(Nc1n[nH]c2nc(-c3ccc(O)cc3)c(Br)cc12)C1CC1 | 8.39% | 6.47% | 20.1% | -0.14% | 2.12% | 8.74% | 16.8% | 2.09% | 4.23% | 5.9%
COC(=O)Nc1nc2ccc(Sc3ccc(NC(=O)Nc4cc(C(F)(F)F)ccc4F)cc3)cc2[nH]1 | 4.35% | 1.39% | 2.79% | 0.44% | 1.75% | 2.81% | 1.17% | -0.98% | 0.37% | 3.64%
NCc1ccc(-n2c(-c3nonc3N)nc3cnccc32)cc1 | 7.05% | 6.42% | 15.2% | -0.16% | 4.15% | 8.32% | 12.3% | 2.9% | 6.29% | 7.02%
CN(C)CCCNc1nccc(-c2c(-c3ccc(F)cc3)nn3cc(C(F)(F)F)ccc23)n1 | 4.26% | 3.65% | 4.37% | 1.43% | 2.27% | -3.07% | 1.13% | 0.82% | 0.61% | 0.55%
